# According to the supplement of paper PMC9262897, “Low-cost anti-mycobacterial drug discovery using engineered E. coli” (Nature Communications, 2022):
# Counter-ions that a name gives are not always drawn. ± gives the standard deviation of the averaged measurements.
# System: E. coli TESEC Mtb Alr
# Experiment: growth (OD600 after 10 h); higher = more growth (less inhibition)
# Settings: arabinose 10000000 nM; compound 0.1 mM; raw OD600 reference: median of DMSO wells 0.146, cell-free background 0.041
# Method: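 TESEC Mtb Alr E. coli, or the Alr+ wild-type control, in 384-well plates with Prestwick library compounds at 0.1 mM and 1% DMSO, across arabinose induction levels of 1E3 to 1E7 nM. Growth is read as OD600 after 10 h at 37 °C in triplicate biological replicates.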
row,Compound,growth
1,CN(C)CCN(Cc1ccc(Cl)cc1)c1ccccn1 [Chloropyramine hydrochloride],0.128 ± 0.006
2,O=C1NCCN1CCN1CCC(c2cn(-c3ccc(F)cc3)c3ccc(Cl)cc23)CC1 [Sertindole],0.0443 ± 0.0027
3,O=C1NCC2(CCN(CCc3ccccc3)CC2)O1 [Fenspiride hydrochloride],0.148 ± 0.0017
4,CC(C)[C@H]1CC[C@H](C(=O)N[C@H](Cc2ccccc2)C(=O)O)CC1 [Nateglinide],0.147 ± 0.0056
5,CCOC(=O)[C@H](CCc1ccccc1)N[C@@H](C)C(=O)N1CCC[C@H]1C(=O)O [Enalapril maleate],0.161 ± 0.009
6,CC1(C)O[C@@H]2[C@@H](CO[C@@]3(COS(N)(=O)=O)OC(C)(C)O[C@@H]23)O1 [Topiramate],0.136 ± 0.0016
7,c1ccc2c(c1)CCCc1cc(NCCN3CCOCC3)nnc1-2,0.133 ± 0.0058
8,CC[C@@H]1C(=O)OC[C@@H]1Cc1cncn1C [Pilocarpine nitrate],0.145 ± 0.0063
9,Cn1ccnc1S [Methimazole],0.16 ± 0.0067
10,NC[C@H]1O[C@H](O[C@H]2[C@H](O)[C@@H](O[C@H]3O[C@H](CO)[C@@H](O)[C@H](N)[C@H]3O)[C@H](N)C[C@@H]2N)[C@H](N)C[C@@H]1O [Tobramycin],0.04083 ± 5.8e-05
11,O=C1C(CC[S+]([O-])c2ccccc2)C(=O)N(c2ccccc2)N1c1ccccc1 (stereo not given) [Sulfinpyrazone],0.146 ± 0.0031
12,C=C1/C(=C\C=C2/CCC[C@]3(C)[C@@H]([C@H](C)CCCC(C)C)CC[C@@H]23)C[C@@H](O)C[C@@H]1O [Alfacalcidol],0.121 ± 0.002
13,C[C@H](O)C(=O)Nc1c(I)c(C(=O)NC(CO)CO)c(I)c(C(=O)NC(CO)CO)c1I [Iopamidol],0.166 ± 0.0031
14,CCCCNc1cc(C(=O)O)cc(S(N)(=O)=O)c1Oc1ccccc1 [Bumetanide],0.138 ± 0.0095
15,CN(C)CCCOc1nn(Cc2ccccc2)c2ccccc12 [Benzydamine hydrochloride],0.146 ± 0.0037
16,CCn1nc(C(=O)O)c(=O)c2cc3c(cc21)OCO3 [Cinoxacin],0.139 ± 0.0015
17,CCCCOC(=O)c1ccc(N)cc1 [Butamben],0.16 ± 0.0031
18,C#C[C@]1(O)CC[C@H]2[C@@H]3CCC4=CCCC[C@@H]4[C@H]3CC[C@@]21C [Lynestrenol],0.15 ± 0.0066
19,CCc1c2c(nc3ccc(OC(=O)N4CCC(N5CCCCC5)CC4)cc13)-c1cc3c(c(=O)n1C2)COC(=O)[C@]3(O)CC [Irinotecan hydrochloride trihydrate],0.156 ± 0.0056
20,CN(C)CCn1nnnc1SCC1=C(C(=O)O)N2C(=O)[C@@H](NC(=O)Cc3csc(N)n3)[C@H]2SC1 [Cefotiam hydrochloride],0.0878 ± 0.0087

row,Compound,growth
1,O=S(=O)(O)c1cc(O)ccc1O [Ethamsylate],0.13 ± 0.0042
2,NNC(=O)c1ccncc1 [Isoniazid],0.139 ± 0.0028
3,O=C(O)/C=C/c1ccc(Cn2ccnc2)cc1 [Ozagrel hydrochloride],0.143 ± 0.0023
4,NCCC[C@H](N)CC(=O)N[C@H]1CNC(=O)[C@H]([C@H]2C[C@H](O)NC(N)=N2)NC(=O)/C(=C/NC(N)=O)NC(=O)[C@H](CO)NC(=O)[C@H](CO)NC1=O [Viomycin sulfate],0.143 ± 0.0015
5,CC1CS(=O)(=O)CCN1/N=C/c1ccc([N+](=O)[O-])o1 (stereo not given) [Nifurtimox],0.0554 ± 0.00081
6,CC(C)C(=O)Nc1ccc([N+](=O)[O-])c(C(F)(F)F)c1 [Flutamide],0.0856 ± 0.0029
7,Nc1ccc(S(=O)(=O)Nc2cnc3ccccc3n2)cc1 [Sulfaquinoxaline sodium salt],0.137 ± 0.0051
8,Cc1cnc(NC(=O)C2=C(O)c3ccccc3S(=O)(=O)N2C)s1 [Meloxicam],0.149 ± 0.0054
9,CCCc1ncc(C[n+]2ccccc2C)c(N)n1 [Amprolium hydrochloride],0.142 ± 0.0046
10,COc1cc(C(=O)OCCCN2CCCN(CCCOC(=O)c3cc(OC)c(OC)c(OC)c3)CC2)cc(OC)c1OC [Dilazep dihydrochloride],0.154 ± 0.0029
11,CC(C)(O/N=C(\C(=O)N[C@@H]1C(=O)N2C(C(=O)[O-])=C(C[n+]3ccccc3)CS[C@H]12)c1csc(N)n1)C(=O)O [Ceftazidime pentahydrate],0.0674 ± 0.0023
12,O=C(c1ccc(OCCN2CCCCC2)cc1)c1c(-c2ccc(O)cc2)sc2cc(O)ccc12 [Raloxifene hydrochloride],0.0448 ± 0.003
13,CS(=O)(=O)c1ccc([C@@H](O)[C@@H](CO)NC(=O)C(Cl)Cl)cc1 [Thiamphenicol],0.055 ± 0.0011
14,CN(C)CC/C=C1\c2ccccc2CSc2ccccc21 [Dosulepin hydrochloride],0.163 ± 0.0079
15,CCOc1nc2cccc(C(=O)O)c2n1Cc1ccc(-c2ccccc2-c2nnn[nH]2)cc1 [Candesartan],0.141 ± 0.0058
16,CCc1cc(C(N)=S)ccn1 [Ethionamide],0.144 ± 0.0028
17,CN(C)CCCC1(c2ccc(F)cc2)OCc2cc(C#N)ccc21 (stereo not given) [Citalopram Hydrobromide],0.138 ± 0.0049
18,Cn1c(=O)c2c(ncn2C)n(C)c1=O [Caffeine],0.14 ± 0.0044
19,COc1ccc(C(=O)NCc2ccc(OCCN(C)C)cc2)cc1OC [Itopride],0.159 ± 0.0051
20,Cn1cnc([N+](=O)[O-])c1Sc1ncnc2[nH]cnc12 [Azathioprine],0.0849 ± 0.0021
